Consider seven compounds from PubChem BioAssay (NCATS).

Molecules are shown by their SMILES. Results filed as inconclusive are left out. Values without a mark were called inactive. Activity calls are given as the source filed them. Calls come from the whole dose curve; as a rule, active = well fitted curve in the direction sought with a large enough effect; inconclusive = small, poorly fitted or top-dose-only effect, or another doubt; inactive = no such curve, though single readings can be large; an effect the other way counts as inactive or inconclusive.

In one test the test system is HEK293T. The experiment in a line: qHTS assay to identify novel small-molecules to repurpose for Merkel cell carcinoma treatment (AID 1296009). Note: nearly all actives have a fitted effect of over 60% in size. The settings on record: MCC and control cell lines, CellTiter-Glo viability, 72 h; series mostly up to 44.8 µM. The method in brief: (§1)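 Viability readout: ATP luminescence (CellTiter-Glo) after 72 hr drug exposure at 37 degree celsius. Dose-response format was 8 points for NPC and 11 points for MIPE; data normalized to in-plate controls.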
(Quantitative high-throughput screening tests each substance at several concentrations.)

Another test concerns C33A. The experiment in a line: Primary qHTS to identify gynecologic anti-cancer compounds using libraries of approved drugs and bioactive compounds (AID 1345084). Note: nearly all actives have a fitted effect of over 55% in size. The settings on record: Gynecologic cancer cell panel viability, ATPlite luminescence, 48 h; series mostly up to 57.5 µM. Summed up:
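48 h compound exposure at 37 C, 5% CO2; five-point qHTS. ATPlite luminescence readout of cell ATP.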

The subject of the next test is MCC-13. The experiment in a line: qHTS assay to identify novel small-molecules to repurpose for Merkel cell carcinoma treatment (AID 1296009). Note: nearly all actives have a fitted effect of over 60% in size. The conditions noted are these: MCC and control cell lines, CellTiter-Glo viability, 72 h; series mostly up to 46 µM. Summed up: as §1
Another test has as its system MCC-26. The description is as above. The settings on record: MCC and control cell lines, CellTiter-Glo viability, 72 h; series mostly up to 46 µM. The method in brief:
as §1
A general note: Cellular ATP, detected with luciferase, serves as a proxy for viable cell number.

The next test has as its system MKL-1. Described as above. The settings on record: MCC and control cell lines, CellTiter-Glo viability, 72 h; series mostly up to 46 µM. The method in brief:
as §1

The next test deals with MKL-2. The test is described as above. The conditions noted are these: MCC and control cell lines, CellTiter-Glo viability, 72 h; series mostly up to 46 µM. The method in brief: as §1
A further test deals with UISO. The test is described as above. The conditions noted are these: MCC and control cell lines, CellTiter-Glo viability, 72 h; series mostly up to 46 µM. The method in brief:
as §1

The test system of another test is WaGa. The test is described as above. The settings on record: MCC and control cell lines, CellTiter-Glo viability, 72 h; series mostly up to 46 µM. Summed up: as §1
% is set by controls: 0 for no effect and ±100 for the full control effect.

For `COc1c(OC2OC(CO)C(O)C(O)C2O)ccc(O)c1C(=O)OCc1ccccc1O[C@@H]1O[C@H](CO)[C@@H](O)[C@H](O)[C@H]1O` (stereo partly drawn), the Potency result with HEK293T and with C33A was “inactive” in each case.

Turning to `CC12CCC3c4ccc(O)cc4CCC3C1CCC2OC1OC(C(=O)O)C(O)C(O)C1O` (stereo not drawn), the Potency entry with HEK293T and with C33A was “inactive” in each case.

With `C=CC1(C)CC(O)C2(CCC3C(C)(C(=O)O)CCCC3(C)C2=O)C1` (stereo not drawn), the Potency entry in the test with HEK293T and with C33A was “inactive” throughout.

As for `OCC1=CC[C@@H]2C=CO[C@@H](O[C@@H]3O[C@H](CO)[C@@H](O)[C@H](O)[C@H]3O)[C@H]12`, the Potency result with HEK293T and in the test on C33A was “inactive” in each case.

For the compound `CC1(C)CCC(C)(C)c2cc3c(cc21)Sc1ccccc1N=C3c1ccc(C(=O)O)cc1`, the Potency entry with HEK293T and in the test with C33A was “inactive” in each case.

For `CC1OC(OC2C(CO)OC(OCC3OC(OC(=O)C45CCC(C)(C)CC4C4=CCC6C7(C)CCC(OC8OC(C(=O)O)C(O)C(OC9OC(CO)C(O)C(O)C9O)C8O)C(C)(C)C7CCC6(C)C4(C)CC5)C(O)C(O)C3O)C(O)C2O)C(O)C(O)C1O` (stereo not drawn), in the test on HEK293T, the outcome was “inactive [at 9.27 µM]”. Also, the activity change, negative = cytotoxicity in the test with C33A was 4.48% [at 6.55 µM].

`CN1Cc2c(N)cccc2C(c2ccccc2)C1` (stereo not drawn): the call with MCC-13, in the test on MCC-26, in the test with MKL-1, in the test on MKL-2, with UISO and in the test on WaGa was inactive.
